Inconclusive results are not listed. The source made the active and inactive calls. The call rests on the fitted dose curve; in most records, active means well fitted cell-killing curve with a large enough effect; inconclusive means small, poorly fitted or top-dose-only effect, or effect the other way; inactive means flat fitted curve, though single readings scatter.
Legend:
Assay in all cases: Primary qHTS to identify gynecologic anti-cancer compounds using libraries of approved drugs and bioactive compounds (AID 1345084); further: nearly all actives have a fitted effect of over 55% in size
Conditions in all cases: Gynecologic cancer cell panel viability, ATPlite luminescence, 48 h; series mostly up to 57.5 µM
OV90 = system: OV90
In short: (§1)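 48 h compound exposure at 37 C, 5% CO2; five-point qHTS. ATPlite luminescence readout of cell ATP.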

PA-1 = system: PA-1
In short: as §1

SKOV3 = system: SKOV3
In short: as §1

Tov-21-G = system: Tov-21-G
In short: as §1

Tov112D = system: Tov112D
In short: as §1

Measured: Potency

C=C1C2CCC3CC2(CC(O)C2(O)C1CC(OC1OC(CO)C(O)C(O)C1O)C2(C)C)CC3(C)O (stereo not given)
inactive: all assays above

COC(=O)C1=COC(O[C@@H]2O[C@H](CO)[C@@H](O)[C@H](O)[C@H]2O)C2C(C)C(=O)CC12 (stereo not given in full)
inactive: all assays above

COc1cc2c(cc1OC)N1C(=O)C[C@@]34C=CC[N@+]5([O-])CC[C@H]2[C@H](CC3)[C@@]145
inactive: all assays above

C=C(C)[C@@H]1CC[C@]2(C(=O)O)CC[C@]3(C)C(CCC4[C@]5(C)C(CC[C@]43C)C(C)(C)[C@@H](O)[C@@H]5C(=O)O)C12 (stereo not given in full)
inactive: all assays above

CC1=CC2=C(C)C(=O)[C@](C)(O)[C@H](O)C2=CO1
inactive: all assays above

Cc1ccc(C)c(NC(=O)CNS(=O)(=O)c2ccc3[nH]c(=O)oc3c2)c1
inactive: all assays above

C[C@@H]1C[C@@H](O)[C@@]2(CO)C(CO)=CCC[C@@H]2[C@@]12C[C@@H](c1ccoc1)OC2=O
inactive: all assays above

CC(=O)/C=C/C1(O)C(C)(C)CC(O)CC1(C)O (stereo not given)
inactive: all assays above

CCCN1CCC[C@@H](c2cccc(S(C)(=O)=O)c2)C1
inactive: all assays above

CC1(CO)CCCC2(C)C1C(OC(=O)c1ccccc1)CC1C(=O)OCC12O (stereo not given)
inactive: all assays above

COc1cncc(C#Cc2ccccn2)c1
inactive: all assays above

Source: PubChem BioAssay (NCATS)
